High-throughput results (PubChem)
A selection: hits, their analogues and other compounds. The true share with any hit is near 2.6%.
TWEAK-Fn14 inh: inhibitors of TWEAK-Fn14 interaction signaling. TWEAK-stimulated Fn14 reporter cells, luciferase luminescence, 8 h. inhibition, % at 10 µM. 360,000 compounds, 2% hits; in the data active = inhibition above about 50%
TROY signal inh: inhibitors of TROY-dependent NF-kB signaling. 360,000 compounds, 0.98% hits. inhibition, % at 10 µM. Q293 LMP1-TROYcd NF-kB luciferase reporter, 4 h. AID 1347056;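 active = compounds whose plate-normalised and pattern-corrected inhibition of the luciferase reporter signal at the single screening dose is 50% or more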
EWS-Fli block: EWS/Fli transcriptional activity inhibition. A673 NR0B1-luciferase reporter, viability-normalised. inhibition, % at 12.6 µM. 350,000 compounds, 0.67% hits. AID 651661;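 active = mean inhibition of at least 50% after viability correction, with every replicate also passing that limit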;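 also: firefly luciferase signal divided by Alamar Blue viability fluorescence both relative to DMSO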
KKLEB tox: CF airway cell cytotoxicity counter-screen. KKLEB CF airway cells viability, ATPlite luminescence, overnight; stronger effect = lower value; cells stimulated with P. aeruginosa culture filtrate. activity change (cytotoxicity), % at 5 µM. 360,000 compounds, 0.36% hits. AID 602141;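 active = corrected activity change at or below -50% at 5 µM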
LGR2 inh: blocks bursicon-induced cAMP signaling via Drosophila LGR2; inhibition, % at 9.99 µM; HEK293 LGR2, CRE-luciferase, bursicon-stimulated, 4 h; 380,000 compounds, 0.35% hits;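 active = drop in luminescence signal, shown as inhibition above about 50% in the replicate tests, limit read from the data, passing the limit was not always enough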;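 also: agonist challenge used bursicon conditioned medium at about half maximal strength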
CF NFkB inh: cystic fibrosis NF-kB activation inhibition; 360,000 compounds, 0.86% hits; inhibition, % at 5 µM; KKLEB NF-kB-GFP reporter, PAF-induced, GFP fluorescence overnight;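 active = at least 50% inhibition at 5 µM, scaled per plate between neutral and stimulator controls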;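 also: PAF is a Pseudomonas aeruginosa culture filtrate used as stimulus; plate controls were PAF-stimulated DMSO wells for no effect and unstimulated DMSO wells for full effect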
An asterisk follows results filed as active; ? = inconclusive; . = no result given; ! = repeats disagree.

SMILES	TWEAK-Fn14 inh	TROY signal inh	EWS-Fli block	KKLEB tox	LGR2 inh	CF NFkB inh
Cc1cccc(NC(=O)c2sc(C)nc2C)c1	-22.5	-43.9	.	2.7	.	-2.2
C[C@@H]1CN([C@@H](C)CO)C(=O)c2cc(NC(=O)CCC(F)(F)F)ccc2O[C@@H]1CN(C)S(=O)(=O)c1cccs1	.	.	-4.1	.	5.5	.
C[C@H](CO)N1C[C@H](C)[C@@H](CN(C)C(=O)c2ccccc2F)Oc2cc(C#CCN(C)C)ccc2S1(=O)=O	.	.	14.1	.	15.2	.
S=C(NCCC(c1ccccc1)c1ccccc1)Nc1ccccc1Cl	1.3	32.2	.	-0.2	.	-3.2
O=C(Cc1ccccc1)NNc1ccc2ccccc2c1	32.0	50.7*	6.9	-25.0	5.9	3.5
O=C1C(Cl)=C(Nc2ccc3cn[nH]c3c2)C(=O)c2ccccc21	1.2	-95.2	46.3	-92.4*	-28.9	93.7*
Cc1ccnc(NC(=O)Nc2ccc3c(c2)N(C)C(=O)CS3)c1	52.4*	-12.8	.	23.1	11.2	22.8
O=S(=O)(c1ccc(F)cc1)N1CCCCN2[C@H](C1)[C@H](c1ccc(-c3cncnc3)cc1)[C@@H]2CO	.	.	-5.0	.	-19.5	.
CCOC(=O)c1c(NC(=O)C(NCCN(C)C)c2ccccc2)sc2c1CCCC2 (stereo not given)	-22.9	-28.8	58.9*	-13.0	2.6	38.4
COc1ccccc1C#Cc1ccc([C@H]2[C@H](C#N)N(C(=O)C3CCCC3)[C@H]2CO)cc1	.	.	3.7	.	79.8*	.
Cc1cc(C)n2c(Nc3ccc4c(c3)OCCO4)c(-c3ccc(C)o3)nc2n1	38.6	-19.9	-14.7	1.4	11.0	16.7
N#C/C(=C\c1ccc(O)c([N+](=O)[O-])c1)c1nc2ccccc2s1	53.3*	50.2*	-11.9	-9.3	-15.6	44.3
CCN1C(=O)/C(=C/c2nc3ccccc3c(=O)n2-c2ccccc2)c2ccccc21	58.4*	27.1	.	3.3	.	-5.4
COc1ccc(-c2cnc3c(c2)C(=O)N([C@@H](C)CO)C[C@H](C)[C@@H](CN(C)S(=O)(=O)c2ccc(OC)cc2)O3)cc1	.	.	-3.2	.	11.6	.
Cc1ccc(-c2nc(N3CCN(C)CC3)c3ccccc3n2)cc1	-71.5	-35.8	-4.3	-16.6	-5.9	33.7
O=C(CC1CC1)N1CC[C@H]2[C@H](CO)Nc3ccc(-c4cccc(F)c4)cc3[C@H]21	.	.	0.8	.	14.8	.
C=CCC[C@@H](Cc1ccc(F)cc1)C(=O)OC[C@@H](NC(=O)[C@@H](CC=C)CC(=O)N(CCO)Cc1ccccc1)c1ccccc1	43.5	29.7	1.0	-1.9	.	13.3
CCOc1ccc(-c2c(C#N)c(N)nc3sc(C(=O)c4ccccc4)c(N)c23)cc1	76.4*	89.1*	-3.0	-31.3	-9.1	11.8
COc1cccc(/C=N/n2c(C3CCCCC3)n[nH]c2=S)c1O	60.3*	11.5	10.1	-15.4	0.6	14.6
OC[C@@H]1CN(Cc2ccc(-c3ccccc3)cc2)C[C@H](n2cnc3c(NC4CCC4)ncnc32)O1	59.0*	36.1	10.7	-5.8	9.2	2.0
OC(C1=CC(=Cc2ccncc2)c2ccccc21)c1ccncc1 (stereo not given)	55.0*	29.2	39.5	-3.8	11.7	-14.0
COc1ccc2cc(CCOC3CCCCO3)ncc2c1 (stereo not given)	60.3*	9.4	-11.5	-13.3	26.0	-1.9
O=C(NCCc1ccc(F)cc1)Nc1ccc([N+](=O)[O-])cc1	-9.4	-1.2	.	14.5	4.2	-27.6
Cc1cc(C(=O)COC(=O)C2=NNC(=O)CC2)c(C)n1-c1ccccc1	7.0	57.0*	4.8	7.2	-31.2	-10.3
O=C(Nc1nnc(C2CCCCC2)s1)C1CC(=O)N(c2ccccc2)C1 (stereo not given)	-14.9	-5.2	-9.1	1.3	8.0	3.2
SMILES	TWEAK-Fn14 inh	TROY signal inh	EWS-Fli block	KKLEB tox	LGR2 inh	CF NFkB inh
COc1cc(-c2cc3nc(NCc4cccs4)ccn3n2)cc(OC)c1OC	40.5	20.4	23.9	-1.0	18.2	-46.9
COc1cc([N+](=O)[O-])ccc1NC(=O)CC1SC(=Nc2ccc(F)cc2)N(CCC2=CCCCC2)C1=O (stereo not given)	60.2*	-1.0	7.9	6.8	10.6	-7.0
COc1ccc(OC)c(NC(=O)CC2SC(=Nc3ccc(F)cc3)N(CCC3=CCCCC3)C2=O)c1 (stereo not given)	2.9	-2.6	.	-1.3	-7.3	9.0
Cc1cc(NC(=O)c2ccccc2)nc2c1c(=O)oc1ccccc12	5.3	-13.5	-7.3	3.8	-22.1	-44.9
O=C(C1CC1)N1[C@H](CO)[C@H]2c3ccccc3N(S(=O)(=O)c3ccccc3)C[C@H]21	.	.	-4.6	.	2.6	.
N#C[C@H]1[C@H](c2ccc(-c3cccc(F)c3)cc2)[C@H](CO)N1c1nc(-c2ccccc2)cs1	.	.	-9.4	.	1.3	.
COc1ccc(-n2c(O)c(C=Nc3ccccc3)c3ccccc3c2=O)cc1OC	-25.1	-4.8	12.4	7.4	-7.1	-11.1
CC(=O)N(c1ccc(Cl)cc1)c1cn(C(C)=O)c2ccccc12	-8.9	0.3	5.6	5.1	8.9	6.5
C=CCN=C1NC(CCc2ccccc2)C(C(=O)OC)=C(C)N1Cc1cccc(C(F)(F)F)c1 (stereo not given)	.	.	27.4	.	62.0*	.
O=C(NCc1cccc(Cl)c1)c1cccc2c(-c3cccnc3)coc12	90.0*	55.8*	9.3	-14.8	5.4	-5.6
O=c1[nH]c(C2CCN(S(=O)(=O)c3ccccc3C(F)(F)F)CC2)nc2c1nnn2Cc1ccccc1	-41.4	50.7*	9.8	-2.1	11.8	1.8
O=C(O)c1ccc(-n2cccc2/C=C2/NC(=O)N(c3cccc(Cl)c3)C2=O)cc1	10.3	-11.5	12.5	-3.2	.	9.3
Cc1ccc(/C(O)=C2/C(=O)C(=O)N(Cc3cccnc3)C2c2ccccn2)cc1 (stereo not given)	-16.2	-57.6	.	-11.6	.	11.1
O=C(Cc1ccccc1F)Nc1nc(-c2ccc(F)c(F)c2)cs1	22.5	72.0*	-93.1	7.9	-48.1	-24.1
COC(=O)c1cc(=O)n(Cc2ccc(F)cc2)c(=Nc2ccccc2)s1	32.1	3.4	21.2	0.4	24.0	17.6
O=C(C1CCCCC1)N1CC2(C1)[C@@H](c1ccccc1)[C@@H](CO)N2Cc1nccs1	.	.	.	.	15.3	.
C[C@@H]1CN([C@H](C)CO)S(=O)(=O)c2ccc(C#CCN(C)C)cc2O[C@H]1CN(C)Cc1ccncc1	.	.	5.7	.	18.1	.
C[C@@H]1CN([C@H](C)CO)C(=O)Cc2cc(N(C)C)ccc2O[C@@H]1CN(C)Cc1ccc(Cl)c(Cl)c1	.	.	8.1	.	6.4	.
CCN1CCN(Cc2ccc(NC(=O)c3ccc(C)c(NC(=O)c4c[nH]c5cc(C(F)(F)F)ccc5c4=O)c3)cc2C(F)(F)F)CC1	-48.8	-2.7	63.3*!	-83.1*	?	94.5*
